{
  "source": "PubChem BioAssay AID2537",
  "about": "(National Center for Advancing Translational Sciences (NCATS), 2010)",
  "note": "Inconclusive results are not listed. Values without a mark were called inactive. Calls follow the shape of the dose curve; as a rule, active = well fitted inhibition curve with a large enough effect; inconclusive = small, poorly fitted or top-dose-only effect; inactive = no such curve, though single readings can be large or run the other way.",
  "data": [
    {"target": "Polyunsaturated fatty acid lipoxygenase ALOX15B (Homo sapiens) (UniProt O15296)", "sequence (O15296 whole entry, looked up)": "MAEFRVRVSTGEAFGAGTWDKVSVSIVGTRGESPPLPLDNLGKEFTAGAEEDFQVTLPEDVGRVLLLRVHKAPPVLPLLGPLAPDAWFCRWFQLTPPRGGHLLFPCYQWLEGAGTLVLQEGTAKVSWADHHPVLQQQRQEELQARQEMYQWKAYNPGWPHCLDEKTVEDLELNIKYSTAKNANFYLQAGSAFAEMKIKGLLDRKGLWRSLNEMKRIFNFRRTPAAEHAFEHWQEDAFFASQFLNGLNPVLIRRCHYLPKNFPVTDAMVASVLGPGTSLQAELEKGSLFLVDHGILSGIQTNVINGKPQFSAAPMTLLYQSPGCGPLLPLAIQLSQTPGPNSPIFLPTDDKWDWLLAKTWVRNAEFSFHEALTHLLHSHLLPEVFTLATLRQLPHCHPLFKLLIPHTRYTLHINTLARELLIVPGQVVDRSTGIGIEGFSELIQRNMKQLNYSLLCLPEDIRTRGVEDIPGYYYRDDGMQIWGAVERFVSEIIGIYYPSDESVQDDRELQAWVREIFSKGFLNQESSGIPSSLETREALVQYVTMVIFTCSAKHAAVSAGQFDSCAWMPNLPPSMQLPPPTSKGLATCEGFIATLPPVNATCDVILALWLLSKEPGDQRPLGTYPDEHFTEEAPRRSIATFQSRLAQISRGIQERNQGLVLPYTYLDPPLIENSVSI", "assay": "Confirmation qHTS Assay for Inhibitors of 15-hLO-2 (15-human lipoxygenase 2)", "details": "purified 15hLO-2, xylenol orange hydroperoxide absorbance; series mostly up to 57.1 µM; activity change, negative = inhibition: at the top concentration", "experimental": "Human lipoxygenase 15hLO-2 is a member of the closely related lipoxygenase family of enzymes which catalyze the site-specific oxidation of arachidonic acid to various hormone precursor molecules and as such is a candidate for drug development in a variety of disease areas, such as cancer and inflammation. Inhibition of 15hLO-2 activity was screened by utilizing arachidonic acid as a substrate. The extent of hydroperoxide product formation was measured by a secondary chromogenic reaction in which xylenol orange (XO, Sigma-Aldrich, cat. number 39,818-7) reacts with the ferric ions produced from the reaction between the hydroperoxide and ferrous ions. The Fe(III)-XO complex is characterized with red-shifted absorbance at 560 nm. A purified preparation of human 15hLO-2 was supplied by Professor Ted Holman, University of California, Santa Cruz. NIH Molecular Libraries Screening Centers Network [MLSCN] NIH Chemical Genomics Center [NCGC] MLSCN Grant: MH081283-01A1 PI Name: Holman, T.R., University of California, Santa Cruz\nAssay Protocol: Buffer: 25 mM Hepes pH 7.5, 0.01% Triton X-100. Reagents/Controls: Buffer in columns 3 and 4 as negative control (no enzyme). Substrate solution: 45 uM arachidonic acid (Sigma-Aldrich, St. Louis, MO) final concentration dispensed throughout the plate. Enzyme: 50 nM 15hLO-2 final concentration in columns 1, 2, 5-48. Column 1 is neutral (100% activity). Column 2 contained pin-transferred titration of NDGA (nordihidroguaiaretic acid, Sigma-Aldrich, N 5023, top concentration 10 mM in DMSO, then 1:2 dilution in duplicate). (Dilution factor: 23 nL into 4 uL.) Chromogenic detection reagent (divalent iron/xylenol orange, Fe-XO): 200 uM xylenol orange plus 300 uM ferrous ammonium sulfate prepared freshly in 50 mM sulfuric acid. Assay Steps: Three uL of enzyme were dispensed to 1536-well Greiner black clear bottom plates. Compounds and controls (23 nL) were transferred via Kalypsys PinTool. The plates were incubated for 15 min at room temperature, and then 1 uL of substrate solution was added to start the reaction. After room temperature incubation for 90 minutes, 4 uL of Fe-XO solution was added to each well followed by a short spin (1000 rpm, 15 sec) and the plates were then incubated for 30 min. The absorbance at 405 and 573 nm were measured using ViewLux (Perkin-Elmer) High-throughput CCD imager and absorbance protocol settings. The 573-to-405 absorbance ratio was used to compute reaction progress.", "units": {"activity change, negative = inhibition": "%"}, "values": [
      {"smiles": "CCOC(=O)c1ccc(N2CSC3=C(C#N)C(c4ccc(OC)cc4OC)CC(=O)N3C2)cc1", "note": "(configuration not stated)", "activity change, negative = inhibition": -12},
      {"smiles": "Clc1ccc(NNc2ccnc3cc(Cl)ccc23)cc1", "activity change, negative = inhibition": -13.6},
      {"smiles": "Cc1cccc(NC(=O)CSC(N)=O)c1C", "activity change, negative = inhibition": -20.6},
      {"smiles": "O=C(CC1C(=O)N(c2ccc(Cl)cc2)C(=S)N1CCc1ccncc1)Nc1ccc(F)cc1", "note": "(configuration not stated)", "activity change, negative = inhibition": 5.96},
      {"smiles": "Cc1cc(Nc2nnnn2-c2ccccc2)n(-c2ccc(Cl)cc2)n1", "activity change, negative = inhibition": -4.85},
      {"smiles": "CC(=O)NCCNc1ncncc1-c1ccc(N(C)C)cc1", "activity change, negative = inhibition": -18.4},
      {"smiles": "O=C1C2C3CCCC3=C3CCCC3C2C(=O)N1c1cccc(Cl)c1", "note": "(configuration not stated)", "activity change, negative = inhibition": -12.9},
      {"smiles": "Cc1csc(-c2coc3cc(O)cc(C)c3c2=O)n1", "activity change, negative = inhibition": -3.97},
      {"smiles": "Cc1ccc(OCC(=O)Nc2ccc(N3CCCC3)cc2)cc1C", "activity change, negative = inhibition": 3.37},
      {"smiles": "O=C(Nc1nc2n(n1)C(c1ccccc1)CC(c1ccc(Cl)cc1)N2)c1ccco1", "note": "(configuration not stated)", "activity change, negative = inhibition": 20.6},
      {"smiles": "CCCCn1c(Cc2ccccc2)n[nH]c1=S", "activity change, negative = inhibition": -28.7},
      {"smiles": "CN1CCN(C(c2cccnc2)c2ccc3cccnc3c2O)CC1", "note": "(configuration not stated)", "activity change, negative = inhibition": 0.164}
    ]}
  ]
}
